What all share (experiment): NCI-60 one-dose screen, 48 h (100 = growth as untreated, 0 = no growth, -100 = all killed)
Holding throughout (conditions): 10 µM unless noted

Test [1] deals with NCI-H23 lung.
Test [2] deals with NCI-H226 lung.
Test [3] has as its system NCI-H322M lung.
The test system of test [4] is HOP-62 NSCLC.
For test [5], the system named is NCI-H460 lung.
For test [6], the system named is NCI-H522 lung.
The test system of test [7] is A549/ATCC NSCLC.
Test [8] relates to 786-0 renal.
Test [9] has as its system DU-145 prostate.

15 compounds from PubChem BioAssay (NCI) can be followed below.

SMILES strings stand for the structures. About 83,000 compounds went through this panel and 20% of them were active in at least one assay; those are over-represented in the sample as a whole.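 Compound tested at a single concentration for 48 hours in 96-well plates; a percent growth value below 10 was scored as active.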 Values without a mark were called inactive. Calls of active or inactive are those of the source.

`COc1cc(/C=C/c2nnc(-c3cc(-c4ccccc4)n[nH]3)o2)cc(OC)c1OC`: the growth in [1] is 92.6%; in test [2], 100%; in test [3] it was 106%; in test [4], 102%; in [5], 107%; in test [6] it was 85.4%. Also, the growth in [7] was 97.5%; in test [8] it was 118%; in test [9], 108%.

In the case of `O=C1Cc2cc(CCN3CCN(CCOCCO)CC3)c(Cl)cc2N1Cc1ccc(-c2ccccc2-c2nn[nH]n2)cc1`, the growth in [1] is 85.8%; in [2], 81.8%; in test [3], 108%; in [4], 91.6%; in [5] it was 90%; in test [6], 79.4%. The values for the growth in test [7], in test [8] and in [9] were 87.1%, 86.8% and 117%, respectively.

Regarding `S=c1[nH]nc2sc3ccccc3n12`, the growth in test [1] is 88%; in [2], 106%; in test [3], 125%; in test [4] it was 97.9%; in [5], 111%; in [6], 98.4%. For the same compound, the growth is 108% in [7], 111% in test [8] and 121% in [9].

For `O=C(C(=O)N1CCOCC1)c1ccc(OC2OC(CO)C(O)C(O)C2O)cc1` (stereo not given), the growth in [1] is 106%; in test [2] it was 107%; in test [3], 115%; in [4], 107%; in test [5], 110%; in test [6] it was 79.9%. Also, the growth in test [7] was 107%; in [8], 103%; in [9] it was 125%.

In the case of `Cc1[nH]n(C(N)=S)c(=O)c1N=Nc1ccc(F)c(Cl)c1`, the growth is 102% in [1]; 87% in test [2]; 110% in test [3]; 92.1% in test [4]; 114% in test [5]; 94.6% in test [6]. Moreover, the growth in test [7] was 106%; in [8] it was 95.6%; in test [9] it was 100%.

For the compound `CNc1ccc(CSc2ccc(Cl)cc2)cc1`, the growth in [1] is 108%; in test [2], 84.6%; in [3], 123%; in [4] it was 87.4%; in test [5], 105%; in test [6], 75.6%. Further, the growth in test [7] was 93.6%; in test [8], 71%; in test [9], 127%.

For `COc1cc(C2=NN(C(C)=O)C(c3ccc(OC(C)=O)cc3OC(C)=O)O2)c(OC(C)=O)c2ccccc12` (stereo not given), the growth in test [1] was 38%; in test [2] it was 27%; in [3] it was 19.6%; in [4], 24.3%; in [5], 9.82% (active); in [6] it was -7.78% (active). Also, the values for the growth in test [7], in [8] and in [9] were 8% (active), 11.2% and 26.8%, respectively.

On to `O=C1CC(=O)N(c2ccccc2)O1`, for which the growth was 108% in [1]; 91.2% in test [2]; 108% in test [3]; 92.3% in test [4]; 111% in [5]; 95.6% in test [6]. The growth in test [7] was 107%; in [8] it was 105%; in test [9], 105%.

Consider `COc1cccc(C2C(C#N)=C(N)Oc3cc(OC)ccc32)c1` (stereo not given), for which the growth in test [1] is 16.2%; in test [2] it was 72.6%; in test [3] it was 32.6%; in [4], 24.6%; in test [5], 7.42% (active); in test [6] it was -38.4% (active). Further, the figures for the growth in [7], in [8] and in test [9] were 15.6%, 29.9% and -15.2% (active), respectively.

Consider `c1ccc(Nc2nnc(-c3cc(-c4cccnc4)n(-c4ccccc4)n3)s2)cc1`, for which the growth is 78.6% in test [1]; 99.8% in test [2]; 109% in test [3]; 99.1% in test [4]; 80.5% in test [5]; 71% in [6]. Also, the results for the growth in test [7], in test [8] and in [9] were 74.1%, 77.1% and 94.3%, respectively.

With `O=C(/C=C/c1ccc(O)c(O)c1)N1CCN(c2ccc(Cl)cc2)CC1`, the growth was 62.9% in test [1]; 63.8% in test [2]; 85.1% in [3]; 88.2% in test [4]; 46.4% in test [5]; -3.39% (active) in test [6]. The growth in [7] was 61.2%; in test [8], 73.1%; in test [9], 69.4%.

`C=C(C)[C@H]1CC/C(C)=C/CC[C@]2(C)O[C@H]2CC/C(C=O)=C\C1O` (stereo not given in full): the growth was 112% in test [1]; 106% in test [2]; 111% in [3]; 105% in test [4]; 104% in test [5]; 113% in [6]. The growth is 108% in test [7], 115% in test [8] and 106% in test [9].

On to `O=C(CSc1nc2c(n1Nc1ccccc1)-c1ccccc1SC2)Nc1nc(-c2ccc(Cl)cc2)cs1`, for which the growth in [1] was 53%; in test [2] it was 92%; in test [3] it was 91.1%; in [4] it was 62.3%; in test [5] it was 77%; in test [6] it was 65.2%. The growth was 25.7% in test [7], 71.5% in [8] and 73.5% in test [9].

`Cc1nc(N)[nH]c(=O)c1C`: the growth in test [1] is 97.4%; in [2], 97%; in [3], 96.6%; in test [4], 103%; in test [5], 106%; in test [6], 102%. The growth in test [7] was 103%; in [8] it was 103%; in [9] it was 109%.

In the case of `COc1ccc2nc(-c3ccc(-n4cncc4-c4ccc(OC)c(N)c4)cc3)sc2c1`, the growth is 108% in test [1]; 108% in test [2]; 95.3% in test [3]; 116% in test [4]; 100% in test [5]; 82% in test [6]. For the same compound, the growth in test [7] is 93.5%; in [8], 111%; in [9], 119%.
